Results filed as inconclusive are left out. Active and inactive are the calls of the source. Unless noted, calls follow the shape of the dose curve; as a rule, active = well fitted curve in the direction sought with a large enough effect; inconclusive = small, poorly fitted or top-dose-only effect, or another doubt; inactive = no such curve, though single readings can be large; an effect the other way counts as inactive or inconclusive.
Assays:
[1] = target: T1, Hexokinase-4 (Homo sapiens) + Glucokinase regulatory protein (Homo sapiens) (UniProt P35557+Q14397); experiment: qHTS assay for inhibitors of recombinant human GCK-GKRP interaction: Diaphorase-coupled assay (AID 743205); also: potency is read from the fitted curve at half-maximal effect
T1 sequence (P35557 whole entry, looked up): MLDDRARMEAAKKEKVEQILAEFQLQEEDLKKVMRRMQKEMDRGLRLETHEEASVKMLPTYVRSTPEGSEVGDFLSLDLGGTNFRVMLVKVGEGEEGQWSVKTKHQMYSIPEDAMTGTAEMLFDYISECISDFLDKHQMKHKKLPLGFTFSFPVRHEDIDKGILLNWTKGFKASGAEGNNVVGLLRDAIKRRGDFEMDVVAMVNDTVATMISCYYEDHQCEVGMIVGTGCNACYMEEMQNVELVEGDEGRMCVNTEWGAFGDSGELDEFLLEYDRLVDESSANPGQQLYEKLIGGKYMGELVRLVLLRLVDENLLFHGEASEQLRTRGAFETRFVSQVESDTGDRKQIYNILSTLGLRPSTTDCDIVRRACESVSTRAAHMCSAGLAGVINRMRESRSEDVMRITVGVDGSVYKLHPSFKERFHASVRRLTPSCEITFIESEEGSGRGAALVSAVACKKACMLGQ
T1 sequence (Q14397 whole entry, looked up): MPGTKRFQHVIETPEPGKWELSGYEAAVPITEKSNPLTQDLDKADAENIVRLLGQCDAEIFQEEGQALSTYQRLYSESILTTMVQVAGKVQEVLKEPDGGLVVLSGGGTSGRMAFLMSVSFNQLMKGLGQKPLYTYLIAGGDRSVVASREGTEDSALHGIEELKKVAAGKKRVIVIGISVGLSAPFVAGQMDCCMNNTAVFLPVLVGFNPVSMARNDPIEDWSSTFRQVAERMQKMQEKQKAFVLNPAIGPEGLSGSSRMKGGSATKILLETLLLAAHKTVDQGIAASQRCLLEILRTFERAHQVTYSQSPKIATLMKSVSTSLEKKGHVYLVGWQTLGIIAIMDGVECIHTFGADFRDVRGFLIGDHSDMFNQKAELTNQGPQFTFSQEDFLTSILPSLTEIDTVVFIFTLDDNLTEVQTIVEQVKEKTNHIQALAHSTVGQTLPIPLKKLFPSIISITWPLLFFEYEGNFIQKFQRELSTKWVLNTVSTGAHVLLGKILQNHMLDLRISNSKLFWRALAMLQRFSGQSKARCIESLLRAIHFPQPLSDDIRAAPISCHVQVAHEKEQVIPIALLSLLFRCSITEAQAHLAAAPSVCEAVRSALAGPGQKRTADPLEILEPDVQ
Method in brief: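 Resorufin fluorescence (525/590 nm), read each minute over 30 min, reports GCK activity coupled via G6PDH and diaphorase. Reaction: 10 nM GST-GCK, 10 nM FLAG-GKRP, 5 mM glucose, 0.4 mM ATP, 0.15 mM NADP+, 0.1 mM resazurin.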

[2] = target: T1, Hexokinase-4 (Homo sapiens) + Glucokinase regulatory protein (Homo sapiens); experiment: qHTS assay for inhibitors of recombinant human GCK-GKRP interaction: ADP-Glo assay (AID 743206); also: potency is read from the fitted curve at half-maximal effect
Method in brief: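 GST-GCK and FLAG-GKRP (15 nM each in the dispensed mix, with 2 uM S6P) react with 0.4 mM ATP and 5 mM glucose (final) in Hepes pH 7.6 for 60 min at room temperature. ADP is measured by ADP-Glo luminescence.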

[3] = target: T1, Hexokinase-4 (Homo sapiens) + Glucokinase regulatory protein (Homo sapiens); experiment: qHTS assay for inhibitors of recombinant human GCK-GKRP interaction: HTRF assay (AID 743207); also: potency is read from the fitted curve at half-maximal effect
Method in brief: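 HTRF read-out (ex 320 nm; 615/665 nm emission) after 60 min RT equilibration of 5 nM GST-GCK, 5 nM FLAG-GKRP, 2 uM S6P, compound and anti-FLAG/anti-GST detection antibodies; signal normalized between DMSO wells with and without GCK.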

[4] = qHTS Assay for Identifying Gametocytocidal Compounds (AID 743244);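 also: % is scaled to controls: 0 for no effect and ±100 for the full control effect; actives lower the fluorescent signal which means gametocytes are killed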; conditions: P. falciparum 3D7 stage III-V gametocytes, alamarBlue, 72 h; max response: hits give low values
Method in brief: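 Compounds are pinned into medium, gametocytes (stage III–V, 3D7, 20,000 cells/well) added, and plates held 72 h at 37 °C in 5% CO2. AlamarBlue follows for 24 h before fluorescence reading.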

[5] = qHTS assay for measurement of the activity of small molecule inhibitors on Zika virus induced Caspase-3 activity in human iPSC derived neural progenitor cells (hNPCs) (AID 1224857); also: % of control where 0% means no effect; nearly all actives have a fitted effect of over 65% in size
Method in brief: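 Pretreat hNPCs with compound 1 h; infect ZIKV 2 FFU/cell; 6 h 37 C, 5% CO2; Caspase-Glo 3/7, 30 min RT; luminescence; normalize to no-virus and virus-only wells.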

[6] = qHTS assay for measurement of the activity of small molecule inhibitors on Zika virus induced Caspase-3 activity in human astrocytoma cells (AID 1224859);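 also: plate controls were ZIKV-infected untreated cells for no effect and uninfected cells for full effect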
Method in brief: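 Human SNB-19 astrocytoma cells in RPMI 1640 with 10% FBS receive compound one hour ahead of Zika virus at 2 FFU/cell. After 6 h infection, caspase-3/7 activity is detected by Caspase-Glo luminescence.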

[7] = Natriuretic polypeptide receptor (hNpr1) antagonism - Pilot counterscreen GloSensor control cell line (AID 1347045; calls by dose curve; also: series mostly up to about 38 µM; % is scaled to controls: 0 for no effect and ±100 for the full control effect)
Method in brief: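 HEK293 cGMP GloSensor cells preloaded 2 h with 2% GloSensor reagent, then compound 30 min before baseline luminescence read. Stimulated with 50 uM sodium nitroprusside, 20 min at room temperature, then read again; counterscreen for Npr1 antagonism.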

[8] = target: Atrial natriuretic peptide receptor 1 (Homo sapiens) (UniProt P16066); experiment: Natriuretic polypeptide receptor (hNpr1) antagonism - Pilot screen (AID 1347049; calls by dose curve;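 also: agonist-evoked cGMP luminescence read 20 min after hNppA addition; series mostly up to about 58 µM; % is scaled to controls: 0 for no effect and ±100 for the full control effect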)
Atrial natriuretic peptide receptor 1 (Homo sapiens), sequence (P16066 whole entry, looked up): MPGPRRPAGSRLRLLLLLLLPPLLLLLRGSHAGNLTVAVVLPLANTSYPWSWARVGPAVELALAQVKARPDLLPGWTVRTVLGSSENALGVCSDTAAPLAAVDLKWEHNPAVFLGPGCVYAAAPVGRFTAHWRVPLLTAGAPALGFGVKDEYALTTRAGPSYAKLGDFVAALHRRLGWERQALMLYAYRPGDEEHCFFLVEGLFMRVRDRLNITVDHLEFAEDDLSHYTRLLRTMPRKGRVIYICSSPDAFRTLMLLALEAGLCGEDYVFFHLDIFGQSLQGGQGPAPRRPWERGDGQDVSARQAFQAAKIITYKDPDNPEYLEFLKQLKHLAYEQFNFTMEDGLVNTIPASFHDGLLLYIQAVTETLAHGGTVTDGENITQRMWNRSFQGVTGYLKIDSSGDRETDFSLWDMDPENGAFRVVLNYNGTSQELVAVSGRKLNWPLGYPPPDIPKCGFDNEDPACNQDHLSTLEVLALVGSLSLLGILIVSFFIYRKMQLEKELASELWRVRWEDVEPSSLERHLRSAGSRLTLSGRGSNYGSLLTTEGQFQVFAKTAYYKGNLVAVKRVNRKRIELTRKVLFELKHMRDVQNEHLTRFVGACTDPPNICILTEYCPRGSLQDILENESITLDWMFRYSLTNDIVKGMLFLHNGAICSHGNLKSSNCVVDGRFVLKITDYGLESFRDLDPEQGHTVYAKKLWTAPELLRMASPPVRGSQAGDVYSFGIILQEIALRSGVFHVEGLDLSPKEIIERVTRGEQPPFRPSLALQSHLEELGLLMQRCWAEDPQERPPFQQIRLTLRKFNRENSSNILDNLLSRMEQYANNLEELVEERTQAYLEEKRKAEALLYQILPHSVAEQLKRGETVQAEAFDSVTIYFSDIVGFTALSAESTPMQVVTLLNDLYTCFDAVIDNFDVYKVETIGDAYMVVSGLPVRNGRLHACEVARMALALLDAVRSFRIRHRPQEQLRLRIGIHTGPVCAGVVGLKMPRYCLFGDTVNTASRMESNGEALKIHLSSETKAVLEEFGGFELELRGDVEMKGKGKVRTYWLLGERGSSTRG
Method in brief: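 HEK293 cells expressing hNpr1 and GloSensor cGMP luciferase, 1500/well, loaded with 2% GloSensor reagent 2 h, compound 30 min at room temperature; luminescence read before and 20 min after 0.1 nM hNppA stimulation.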

[9] = target: Atrial natriuretic peptide receptor 2 (Homo sapiens) (UniProt P20594); experiment: Natriuretic polypeptide receptor (hNpr2) antagonism - Pilot subtype selectivity assay (AID 1347050; calls by dose curve; also: % is scaled to controls: 0 for no effect and ±100 for the full control effect)
Atrial natriuretic peptide receptor 2 (Homo sapiens), sequence (P20594 whole entry, looked up): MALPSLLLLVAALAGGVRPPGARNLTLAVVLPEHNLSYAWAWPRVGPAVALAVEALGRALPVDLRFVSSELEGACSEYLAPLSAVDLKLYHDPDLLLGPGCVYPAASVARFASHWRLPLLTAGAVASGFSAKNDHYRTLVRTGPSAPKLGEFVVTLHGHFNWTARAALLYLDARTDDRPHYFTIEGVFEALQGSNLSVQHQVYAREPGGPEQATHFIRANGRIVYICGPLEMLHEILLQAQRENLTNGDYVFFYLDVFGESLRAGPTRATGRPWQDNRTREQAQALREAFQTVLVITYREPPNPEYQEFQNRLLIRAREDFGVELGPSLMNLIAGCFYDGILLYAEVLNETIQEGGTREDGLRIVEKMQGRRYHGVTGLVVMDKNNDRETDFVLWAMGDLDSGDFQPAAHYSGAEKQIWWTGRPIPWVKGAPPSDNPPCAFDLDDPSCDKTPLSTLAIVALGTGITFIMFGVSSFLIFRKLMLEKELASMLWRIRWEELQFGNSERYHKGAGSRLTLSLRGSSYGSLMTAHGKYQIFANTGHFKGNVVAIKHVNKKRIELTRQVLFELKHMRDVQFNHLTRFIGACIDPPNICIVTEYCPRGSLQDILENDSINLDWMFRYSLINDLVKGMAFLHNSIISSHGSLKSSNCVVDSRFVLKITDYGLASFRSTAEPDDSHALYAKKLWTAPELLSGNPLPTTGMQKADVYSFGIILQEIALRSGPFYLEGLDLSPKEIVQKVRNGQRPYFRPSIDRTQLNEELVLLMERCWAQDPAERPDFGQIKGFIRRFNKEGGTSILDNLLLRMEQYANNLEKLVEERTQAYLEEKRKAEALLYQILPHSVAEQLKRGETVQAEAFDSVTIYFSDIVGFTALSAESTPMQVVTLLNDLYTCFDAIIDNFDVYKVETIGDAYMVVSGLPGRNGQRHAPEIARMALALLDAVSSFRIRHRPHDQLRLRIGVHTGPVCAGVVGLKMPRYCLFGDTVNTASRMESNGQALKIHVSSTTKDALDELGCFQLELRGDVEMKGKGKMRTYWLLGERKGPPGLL
Method in brief: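 HEK293 cells expressing hNpr2 and a GloSensor cGMP luciferase sensor, 1500/well, preloaded 2 h with 2% GloSensor reagent, compound 30 min, then 1 nM hNppC for 20 min. Antagonism from luminescence after versus baseline pre-read; LOPAC in 1:5 titrations.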

[10] = qHTS assay for cell viability of HEK293 cells (AID 743288); conditions: ATP luminescence (CellTiter-Glo), 18 h; max response: hits give low values; also: % is scaled to controls: 0 for no effect and ±100 for the full control effect; nearly all actives have a fitted effect of over 50% in size
Method in brief: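 Environmental chemicals tested in qHTS format against parental HEK293 cells; 18 h treatment, 37 C; read-out ATP luminescence (CellTiter-Glo), 30 min RT development.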

[11] = qHTS assay for cell viability of the p53RE-bla HCT-116 cell line (AID 743292); also: % is scaled to controls: 0 for no effect and ±100 for the full control effect; nearly all actives have a fitted effect of over 55% in size
Method in brief: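 ATP-based luminescence, 16 h compound exposure at 37 C, p53RE-bla HCT-116 cells at 4,000/well.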

O=C(O)CCC(=O)N1CCCC1C(=O)O (centres undefined)
inactive: Potency [1] | Potency [2] | Potency [3] | max response [4] -8.08% | Potency [5] | Potency [6] | Potency [7] | Potency [8] | Potency [9]

CSC(N)=NCCC[C@H](N)C(=O)O
inactive: Potency [1] | Potency [2] | Potency [3] | max response [4] 9.52% | Potency [5] | Potency [6] | Potency [7] | Potency [8] | Potency [9]

COC1(C2=NCCN2)COc2ccccc2O1 (centres undefined)
inactive: Potency [1] | Potency [2] | Potency [3] | max response [4] 25.5% | Potency [5] | Potency [6] | Potency [7] | Potency [8] | Potency [9]

NC(N)=[N+]1CCc2ccccc2C1
inactive: Potency [1] | Potency [2] | Potency [3] | max response [4] -3.89% | Potency [5] | Potency [6] | Potency [7] | Potency [8] | Potency [9]

NC(C(=O)N[C@@H]1C(=O)N2C(C(=O)O)=C(Cl)CS[C@H]12)c1ccccc1 (some centres undefined)
inactive: Potency [1] | Potency [2] | Potency [3] | max response [4] 8.93% | Potency [5] | Potency [6] | Potency [7] | Potency [8] | Potency [9]

OC[C@H]1O[C@H](n2cnc3c(N[C@H]4CCC[C@@H]4O)ncnc32)[C@H](O)[C@@H]1O
inactive: Potency [1] | Potency [2] | Potency [3] | max response [4] 20.9% | Potency [5] | Potency [6] | Potency [7] | Potency [8] | Potency [9]

Nc1ncnc2c1ncn2C1CCCC1
inactive: Potency [1] | Potency [2] | Potency [3] | max response [4] 29.2% | Potency [5] | Potency [6] | Potency [7] | Potency [8] | Potency [9]

NC1(C(=O)O)CCCCC1
inactive: Potency [1] | Potency [2] | Potency [3] | max response [4] 26.2% | Potency [5] | Potency [6] | Potency [7] | Potency [8] | Potency [9]

CC(N)=O
inactive: Potency [2] | Potency [3] | Potency [5] | Potency [6] | Potency [7] | Potency [8] | Potency [9]

CC(C)Cn1c(=O)n(C)c(=O)c2[nH]cnc21
inactive: Potency [2] | Potency [3] | max response [4] 4.24% | Potency [5] | Potency [6] | Potency [7] | Potency [8] | Potency [9]

CSc1nc(N)c2ncn([C@@H]3O[C@H](COP(=O)(O)OP(=O)(O)O)C(O)[C@H]3O)c2n1 (some centres undefined)
inactive: Potency [1] | Potency [2] | max response [4] 18.1% | Potency [5] | Potency [6] | Potency [7] | Potency [8] | Potency [9]

CCCCCCCCCCCCCCSCC(=O)O
inactive: Potency [1] | Potency [2] | Potency [3] | max response [10] -15% | Potency [11] | Potency [5] | Potency [6] | Potency [7] | Potency [8] | Potency [9]

CCn1c(=O)[nH]c2cc(Cl)c(Cl)cc21
inactive: Potency [1] | Potency [2] | Potency [3] | max response [4] 24.6% | Potency [5] | Potency [6] | Potency [7] | Potency [8] | Potency [9]

CSC(=N)N
inactive: Potency [1] | Potency [2] | Potency [3] | max response [4] 32.5% | Potency [5] | Potency [6] | Potency [7] | Potency [8] | Potency [9]

O=C(O)C1=CC(=C(c2ccc(O)c(C(=O)O)c2)c2ccc(O)c(C(=O)O)c2)C=CC1=O
inactive: max response [4] 21.2% | Potency [5] | Potency [6] | Potency [7] | Potency [8] | Potency [9]
active: Potency [1] 25.1 µM | Potency [2] 4.47 µM | Potency [3] 2.51 µM

NC(=O)c1ccccc1
inactive: Potency [1] | Potency [2] | Potency [3] | max response [4] -3.76% | max response [10] -1.67% | Potency [11] | Potency [5] | Potency [6] | Potency [7] | Potency [8] | Potency [9]

CCCn1c(=O)c2c(ncn2C)n(CCC)c1=O
inactive: Potency [1] | Potency [2] | Potency [3] | max response [4] 12.3% | Potency [5] | Potency [6] | Potency [7] | Potency [8] | Potency [9]

CC(=O)C(C)=O
inactive: Potency [1] | Potency [2] | Potency [3] | max response [4] 0.793% | max response [10] -4.3% | Potency [11] | Potency [5] | Potency [6] | Potency [7] | Potency [8] | Potency [9]

CC1=C(C(=O)O)N2C(=O)[C@@H](NC(=O)C(N)C3=CCC=CC3)[C@H]2SC1 (some centres undefined)
inactive: Potency [2] | Potency [3] | max response [4] 5.72% | Potency [5] | Potency [6] | Potency [7] | Potency [8] | Potency [9]

CCCc1c(OCCCOc2ccc(OCC(=O)O)cc2)ccc(C(C)=O)c1O
inactive: Potency [1] | Potency [2] | Potency [3] | max response [4] 1.52% | max response [10] -9.62% | Potency [11] | Potency [5] | Potency [6] | Potency [7] | Potency [8] | Potency [9]

COCc1nc2c([nH]1)c(=O)n(C)c(=O)n2CC(C)C
inactive: Potency [1] | Potency [2] | Potency [3] | max response [4] 28.7% | Potency [5] | Potency [6] | Potency [7] | Potency [8] | Potency [9]

Cn1ccnc1
inactive: Potency [1] | Potency [2] | Potency [3] | max response [4] 14.7% | Potency [5] | Potency [6] | Potency [7] | Potency [8] | Potency [9]

Cc1nc(N=Nc2ccc(C(=O)O)cc2)c(COP(=O)(O)O)c(C=O)c1O
inactive: Potency [1] | Potency [2] | Potency [3] | max response [4] 5.37% | Potency [5] | Potency [6] | Potency [7] | Potency [8] | Potency [9]

Reference: PubChem BioAssay (NCATS)
